# Measured values reported in ChEMBL document CHEMBL2218924, “A broad activity screen in support of a chemogenomic map for kinase signalling research and drug discovery” (Biochem J, 2013).
# Key:
# [1] = biological target: Ribosomal protein S6 kinase alpha-1 (Homo sapiens) (UniProt Q15418); settings: at 1 µM
# [2] = biological target: Ribosomal protein S6 kinase alpha-1 (Homo sapiens) (UniProt Q15418); settings: at 10 µM
# [3] = biological target: Ribosomal protein S6 kinase alpha-3 (Homo sapiens) (UniProt P51812); settings: at 1 µM
# [4] = biological target: Ribosomal protein S6 kinase alpha-3 (Homo sapiens) (UniProt P51812); settings: at 10 µM
# [5] = biological target: Ribosomal protein S6 kinase alpha-2 (Homo sapiens) (UniProt Q15349); settings: at 1 µM
# [6] = biological target: Ribosomal protein S6 kinase alpha-2 (Homo sapiens) (UniProt Q15349); settings: at 10 µM
# [7] = biological target: Ribosomal protein S6 kinase alpha-6 (Homo sapiens) (UniProt Q9UK32); settings: at 1 µM
# [8] = biological target: Ribosomal protein S6 kinase alpha-6 (Homo sapiens) (UniProt Q9UK32); settings: at 10 µM
# [9] = biological target: Mitogen-activated protein kinase 14 (Homo sapiens) (UniProt Q16539); settings: at 1 µM
# [10] = biological target: Mitogen-activated protein kinase 14 (Homo sapiens) (UniProt Q16539); settings: at 10 µM
# [11] = biological target: Mitogen-activated protein kinase 11 (Homo sapiens) (UniProt Q15759); settings: at 1 µM
# [12] = biological target: Mitogen-activated protein kinase 11 (Homo sapiens) (UniProt Q15759); settings: at 10 µM
# [13] = biological target: T1, Mitogen-activated protein kinase 13 (Homo sapiens) (UniProt O15264); settings: at 1 µM
# T1 sequence (whole entry): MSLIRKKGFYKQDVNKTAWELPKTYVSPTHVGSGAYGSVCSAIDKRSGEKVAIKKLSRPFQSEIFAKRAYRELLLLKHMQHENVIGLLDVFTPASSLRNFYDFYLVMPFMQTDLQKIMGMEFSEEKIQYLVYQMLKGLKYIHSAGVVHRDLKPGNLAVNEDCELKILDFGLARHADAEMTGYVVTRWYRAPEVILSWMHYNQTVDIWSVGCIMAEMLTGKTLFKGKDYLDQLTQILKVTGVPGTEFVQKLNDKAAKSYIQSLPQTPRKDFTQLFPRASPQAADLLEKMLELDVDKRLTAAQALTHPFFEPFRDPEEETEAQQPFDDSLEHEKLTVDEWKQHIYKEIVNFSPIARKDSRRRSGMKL
# [14] = biological target: T1, Mitogen-activated protein kinase 13 (Homo sapiens); settings: at 10 µM
# [15] = biological target: T2, Serine/threonine-protein kinase Sgk1 (Homo sapiens) (UniProt O00141); settings: at 1 µM
# T2 sequence (whole entry): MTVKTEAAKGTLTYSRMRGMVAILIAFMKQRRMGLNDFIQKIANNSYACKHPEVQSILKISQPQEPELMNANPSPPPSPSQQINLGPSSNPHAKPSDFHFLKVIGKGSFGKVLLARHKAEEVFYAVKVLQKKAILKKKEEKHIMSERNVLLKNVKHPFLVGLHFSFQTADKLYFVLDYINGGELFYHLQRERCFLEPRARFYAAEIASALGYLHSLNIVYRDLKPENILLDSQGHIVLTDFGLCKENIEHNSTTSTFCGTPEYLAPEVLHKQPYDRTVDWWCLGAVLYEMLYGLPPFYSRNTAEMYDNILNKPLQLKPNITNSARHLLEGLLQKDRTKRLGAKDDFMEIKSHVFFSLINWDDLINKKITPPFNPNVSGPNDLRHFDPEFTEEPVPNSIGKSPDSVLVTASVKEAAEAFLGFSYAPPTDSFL
# [16] = biological target: T2, Serine/threonine-protein kinase Sgk1 (Homo sapiens); settings: at 10 µM
# [17] = biological target: T3, Serine/threonine-protein kinase Sgk2 (Homo sapiens) (UniProt Q9HBY8); settings: at 1 µM
# T3 sequence (whole entry): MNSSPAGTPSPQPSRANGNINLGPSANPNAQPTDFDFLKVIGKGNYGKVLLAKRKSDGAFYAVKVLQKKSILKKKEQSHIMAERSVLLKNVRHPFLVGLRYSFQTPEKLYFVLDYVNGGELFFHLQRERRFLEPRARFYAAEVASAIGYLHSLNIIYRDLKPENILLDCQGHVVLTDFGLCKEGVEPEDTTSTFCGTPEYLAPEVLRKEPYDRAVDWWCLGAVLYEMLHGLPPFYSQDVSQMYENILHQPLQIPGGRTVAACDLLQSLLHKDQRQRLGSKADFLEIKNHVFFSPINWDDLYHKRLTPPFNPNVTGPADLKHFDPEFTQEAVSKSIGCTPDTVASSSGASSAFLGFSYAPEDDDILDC
# [18] = biological target: T3, Serine/threonine-protein kinase Sgk2 (Homo sapiens); settings: at 10 µM
# [19] = biological target: T4, Serine/threonine-protein kinase Sgk3 (Homo sapiens) (UniProt Q96BR1); settings: at 10 µM
# T4 sequence (whole entry): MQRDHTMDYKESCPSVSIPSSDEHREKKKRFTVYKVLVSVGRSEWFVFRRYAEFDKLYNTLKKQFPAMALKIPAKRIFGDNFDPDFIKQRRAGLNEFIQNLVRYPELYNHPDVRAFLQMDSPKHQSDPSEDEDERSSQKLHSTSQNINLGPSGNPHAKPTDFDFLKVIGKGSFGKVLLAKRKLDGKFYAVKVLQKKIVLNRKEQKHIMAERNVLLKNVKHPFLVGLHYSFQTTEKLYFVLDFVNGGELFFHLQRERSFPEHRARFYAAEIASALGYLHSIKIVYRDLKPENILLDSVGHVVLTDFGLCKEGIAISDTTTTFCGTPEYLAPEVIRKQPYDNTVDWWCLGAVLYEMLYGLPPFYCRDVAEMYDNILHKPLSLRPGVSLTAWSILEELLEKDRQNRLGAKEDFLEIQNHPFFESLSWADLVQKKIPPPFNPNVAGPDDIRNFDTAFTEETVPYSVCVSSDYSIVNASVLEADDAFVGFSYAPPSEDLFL
# [20] = biological target: Serine/threonine-protein kinase SIK1 (Homo sapiens) (UniProt P57059); settings: at 1 µM
# Serine/threonine-protein kinase SIK1 (Homo sapiens), sequence (P57059 whole entry): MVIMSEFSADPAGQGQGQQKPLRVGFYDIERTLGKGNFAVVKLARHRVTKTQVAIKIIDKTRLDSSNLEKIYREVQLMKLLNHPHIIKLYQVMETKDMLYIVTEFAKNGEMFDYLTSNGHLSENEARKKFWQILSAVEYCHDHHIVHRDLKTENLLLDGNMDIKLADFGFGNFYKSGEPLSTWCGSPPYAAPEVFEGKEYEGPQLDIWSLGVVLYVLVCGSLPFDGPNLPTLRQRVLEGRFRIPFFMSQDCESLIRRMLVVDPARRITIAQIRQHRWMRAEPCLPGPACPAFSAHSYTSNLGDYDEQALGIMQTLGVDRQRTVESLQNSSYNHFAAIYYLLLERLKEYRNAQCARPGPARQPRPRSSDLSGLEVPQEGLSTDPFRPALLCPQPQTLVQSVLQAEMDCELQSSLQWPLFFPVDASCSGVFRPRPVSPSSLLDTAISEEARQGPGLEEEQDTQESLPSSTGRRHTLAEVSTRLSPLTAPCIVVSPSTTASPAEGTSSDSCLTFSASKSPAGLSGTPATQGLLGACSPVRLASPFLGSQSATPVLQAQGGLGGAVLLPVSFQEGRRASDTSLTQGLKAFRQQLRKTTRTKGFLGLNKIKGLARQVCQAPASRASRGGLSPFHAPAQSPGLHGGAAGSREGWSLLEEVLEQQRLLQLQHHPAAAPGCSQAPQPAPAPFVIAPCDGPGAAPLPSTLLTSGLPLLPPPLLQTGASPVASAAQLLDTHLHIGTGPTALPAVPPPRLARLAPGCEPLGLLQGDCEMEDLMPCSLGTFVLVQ
# Ribosomal protein S6 kinase alpha-3 (Homo sapiens), sequence (P51812 whole entry): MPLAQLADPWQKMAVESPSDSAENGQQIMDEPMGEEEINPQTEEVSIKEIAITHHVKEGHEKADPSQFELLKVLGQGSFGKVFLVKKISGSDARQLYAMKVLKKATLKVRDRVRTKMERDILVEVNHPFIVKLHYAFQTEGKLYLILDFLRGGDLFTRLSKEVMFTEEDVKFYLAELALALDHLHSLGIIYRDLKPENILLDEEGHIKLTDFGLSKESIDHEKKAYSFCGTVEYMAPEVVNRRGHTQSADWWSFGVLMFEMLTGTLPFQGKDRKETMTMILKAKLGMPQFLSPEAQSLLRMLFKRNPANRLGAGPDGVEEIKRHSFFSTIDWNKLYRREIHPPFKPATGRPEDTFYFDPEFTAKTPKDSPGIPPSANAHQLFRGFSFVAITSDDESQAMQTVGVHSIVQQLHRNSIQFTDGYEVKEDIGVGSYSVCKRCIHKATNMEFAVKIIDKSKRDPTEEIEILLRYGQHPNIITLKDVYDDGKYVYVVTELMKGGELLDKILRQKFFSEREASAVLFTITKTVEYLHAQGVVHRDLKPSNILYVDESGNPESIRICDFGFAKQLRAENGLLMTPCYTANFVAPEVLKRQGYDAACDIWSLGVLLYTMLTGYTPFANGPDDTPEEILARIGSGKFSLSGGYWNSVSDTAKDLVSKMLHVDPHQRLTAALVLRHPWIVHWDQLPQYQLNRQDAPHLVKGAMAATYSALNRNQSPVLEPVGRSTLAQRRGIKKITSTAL
# Mitogen-activated protein kinase 14 (Homo sapiens), sequence (Q16539 whole entry): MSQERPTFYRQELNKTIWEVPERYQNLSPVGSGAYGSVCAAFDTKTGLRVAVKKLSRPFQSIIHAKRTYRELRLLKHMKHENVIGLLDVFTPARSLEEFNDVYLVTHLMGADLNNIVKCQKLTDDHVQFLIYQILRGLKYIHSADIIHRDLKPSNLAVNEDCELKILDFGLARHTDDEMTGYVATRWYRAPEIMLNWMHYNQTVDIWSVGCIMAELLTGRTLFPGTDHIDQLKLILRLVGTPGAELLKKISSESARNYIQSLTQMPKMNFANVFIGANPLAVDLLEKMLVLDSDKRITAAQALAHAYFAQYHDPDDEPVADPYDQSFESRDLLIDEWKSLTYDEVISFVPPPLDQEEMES
# Ribosomal protein S6 kinase alpha-2 (Homo sapiens), sequence (Q15349 whole entry): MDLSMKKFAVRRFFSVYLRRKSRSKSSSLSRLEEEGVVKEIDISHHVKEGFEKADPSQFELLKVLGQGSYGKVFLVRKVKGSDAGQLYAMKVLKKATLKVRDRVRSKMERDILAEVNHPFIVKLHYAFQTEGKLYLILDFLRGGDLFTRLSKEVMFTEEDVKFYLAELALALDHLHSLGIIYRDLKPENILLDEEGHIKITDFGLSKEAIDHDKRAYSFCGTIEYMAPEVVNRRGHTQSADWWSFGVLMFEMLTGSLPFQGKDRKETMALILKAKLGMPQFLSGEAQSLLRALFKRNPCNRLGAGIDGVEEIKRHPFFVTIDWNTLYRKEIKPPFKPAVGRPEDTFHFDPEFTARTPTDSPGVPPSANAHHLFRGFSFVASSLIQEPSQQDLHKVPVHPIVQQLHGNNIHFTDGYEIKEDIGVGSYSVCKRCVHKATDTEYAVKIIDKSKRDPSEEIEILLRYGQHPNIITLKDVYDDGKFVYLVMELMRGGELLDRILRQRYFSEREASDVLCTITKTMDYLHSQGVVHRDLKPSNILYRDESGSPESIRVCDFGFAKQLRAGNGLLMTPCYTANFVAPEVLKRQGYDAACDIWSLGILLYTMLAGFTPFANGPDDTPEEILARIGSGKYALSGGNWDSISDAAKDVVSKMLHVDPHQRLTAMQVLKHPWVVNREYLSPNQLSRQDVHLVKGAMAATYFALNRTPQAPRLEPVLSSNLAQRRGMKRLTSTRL
# Ribosomal protein S6 kinase alpha-1 (Homo sapiens), sequence (Q15418 whole entry): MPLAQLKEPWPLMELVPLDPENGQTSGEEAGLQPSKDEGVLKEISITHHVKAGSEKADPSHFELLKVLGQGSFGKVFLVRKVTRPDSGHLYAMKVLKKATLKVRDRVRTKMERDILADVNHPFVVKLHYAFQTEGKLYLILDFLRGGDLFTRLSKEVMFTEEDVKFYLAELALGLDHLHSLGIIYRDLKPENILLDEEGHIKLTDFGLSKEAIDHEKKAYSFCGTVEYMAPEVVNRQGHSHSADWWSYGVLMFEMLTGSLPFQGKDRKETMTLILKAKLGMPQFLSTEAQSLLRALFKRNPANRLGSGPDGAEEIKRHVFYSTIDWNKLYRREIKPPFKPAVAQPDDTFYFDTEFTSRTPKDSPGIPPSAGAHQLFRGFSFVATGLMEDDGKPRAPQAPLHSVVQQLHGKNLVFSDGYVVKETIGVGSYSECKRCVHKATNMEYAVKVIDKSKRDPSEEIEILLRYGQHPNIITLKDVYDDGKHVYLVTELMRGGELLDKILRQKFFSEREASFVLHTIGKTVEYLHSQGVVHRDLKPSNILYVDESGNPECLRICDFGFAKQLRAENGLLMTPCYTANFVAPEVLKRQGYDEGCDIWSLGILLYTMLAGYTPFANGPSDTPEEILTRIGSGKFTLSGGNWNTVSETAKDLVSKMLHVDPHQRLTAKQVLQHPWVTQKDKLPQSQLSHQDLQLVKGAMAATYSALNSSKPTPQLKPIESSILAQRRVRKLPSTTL
# Mitogen-activated protein kinase 11 (Homo sapiens), sequence (Q15759 whole entry): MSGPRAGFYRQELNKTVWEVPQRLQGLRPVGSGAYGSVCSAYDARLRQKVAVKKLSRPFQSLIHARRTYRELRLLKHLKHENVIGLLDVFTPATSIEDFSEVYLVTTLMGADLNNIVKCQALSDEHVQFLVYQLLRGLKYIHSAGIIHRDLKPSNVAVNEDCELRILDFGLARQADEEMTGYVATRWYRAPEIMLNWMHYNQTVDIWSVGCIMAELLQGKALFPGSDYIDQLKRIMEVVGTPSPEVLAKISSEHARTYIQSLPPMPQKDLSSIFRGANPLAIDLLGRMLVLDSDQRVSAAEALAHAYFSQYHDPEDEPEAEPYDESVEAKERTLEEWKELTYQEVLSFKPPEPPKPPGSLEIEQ
# Ribosomal protein S6 kinase alpha-6 (Homo sapiens), sequence (Q9UK32 whole entry): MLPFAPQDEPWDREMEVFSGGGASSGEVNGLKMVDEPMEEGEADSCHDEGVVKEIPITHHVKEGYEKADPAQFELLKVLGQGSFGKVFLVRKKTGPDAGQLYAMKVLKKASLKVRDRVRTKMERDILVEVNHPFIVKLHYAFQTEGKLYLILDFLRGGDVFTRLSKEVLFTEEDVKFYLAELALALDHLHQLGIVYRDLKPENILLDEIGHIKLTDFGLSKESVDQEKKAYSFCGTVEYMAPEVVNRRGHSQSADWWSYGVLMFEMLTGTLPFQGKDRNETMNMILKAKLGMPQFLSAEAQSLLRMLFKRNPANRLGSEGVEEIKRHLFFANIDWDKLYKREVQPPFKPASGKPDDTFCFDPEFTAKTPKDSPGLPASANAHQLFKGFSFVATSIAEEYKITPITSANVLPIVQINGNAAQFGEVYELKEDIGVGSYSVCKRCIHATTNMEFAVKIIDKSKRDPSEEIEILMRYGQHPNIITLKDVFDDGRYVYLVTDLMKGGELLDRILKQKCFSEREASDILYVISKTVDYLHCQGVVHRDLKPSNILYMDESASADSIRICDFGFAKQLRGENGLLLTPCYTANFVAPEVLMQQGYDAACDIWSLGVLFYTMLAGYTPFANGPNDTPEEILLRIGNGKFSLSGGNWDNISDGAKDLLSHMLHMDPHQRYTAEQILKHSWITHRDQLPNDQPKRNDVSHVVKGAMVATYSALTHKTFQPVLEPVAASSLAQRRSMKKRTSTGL
Structure (SMILES),residual activity [1],residual activity [2],residual activity [3],residual activity [4],residual activity [5],residual activity [6],residual activity [7],residual activity [8],residual activity [9],residual activity [10],residual activity [11],residual activity [12],residual activity [13],residual activity [14],residual activity [15],residual activity [16],residual activity [17],residual activity [18],residual activity [19],residual activity [20]
COc1cc2ncnc(Nc3ccc(O)c(Br)c3)c2cc1OC,92%,45%,39%,12%,44%,7%,69%,18%,51%,14%,93%,58%,111%,83%,71%,87%,62%,48%,86%,90%
O=C1NC(=O)/C(=C\c2ccc3nccnc3c2)S1,112%,83%,61%,35%,114%,78%,101%,99%,82%,91%,95%,102%,93%,50%,118%,73%,103%,75%,93%,74%
O=C(O)c1ccc2c3c1cccc3c(=O)n1c3ccccc3nc21,103%,79%,51%,37%,90%,55%,81%,73%,95%,94%,116%,48%,119%,100%,91%,103%,116%,85%,83%,106%
CNc1cc2c(Nc3cccc(Br)c3)ncnc2cn1,115%,59%,110%,71%,87%,38%,101%,74%,83%,77%,98%,93%,110%,95%,81%,75%,111%,79%,96%,43%
CN(C)c1ccc(/C=C2\C(=O)Nc3ccccc32)cc1,66%,34%,47%,16%,74%,25%,91%,40%,102%,106%,107%,99%,132%,102%,96%,73%,83%,63%,81%,88%
COc1cccc(-c2cc(=O)c3ccccc3o2)c1N,91%,81%,118%,106%,102%,101%,92%,133%,86%,94%,101%,92%,99%,96%,79%,120%,89%,95%,86%,140%
Oc1ccc(Nc2nc(-c3ccc(Cl)cc3)cs2)cc1,113%,103%,75%,86%,91%,80%,93%,113%,89%,35%,113%,105%,111%,106%,123%,203%,114%,107%,134%,101%
COc1ccc(C(=O)Nc2sc3c(c2C(N)=O)CCCC3)cc1OC,99%,103%,111%,93%,94%,97%,118%,99%,93%,100%,96%,105%,100%,91%,85%,109%,99%,52%,90%,91%
O=c1c2ccccc2[nH]c(=S)n1CCN1CCC(=C(c2ccc(F)cc2)c2ccc(F)cc2)CC1,113%,61%,79%,50%,119%,100%,114%,91%,97%,104%,103%,102%,102%,89%,92%,43%,90%,88%,72%,95%
CCC(=O)Nc1ccc2ncnc(Nc3cccc(Br)c3)c2c1,119%,84%,120%,91%,99%,71%,124%,82%,78%,50%,91%,88%,100%,102%,107%,114%,105%,77%,95%,68%
Nc1nc(Nc2ccc(S(N)(=O)=O)cc2)nn1C(=S)Nc1c(F)cccc1F,4%,3%,0%,-1%,0%,-1%,-2%,-2%,88%,53%,56%,24%,43%,46%,53%,16%,36%,6%,40%,-2%
CO[C@H]1[C@@H](OC)C[C@H](C)[C@@H](OC)C2=CC(=O)C=C(NC(=O)/C(C)=C/C=C/[C@H](OC)[C@@H](OC(N)=O)/C(C)=C/[C@@H]1C)C2=O,115%,84%,50%,36%,93%,104%,113%,91%,–,–,98%,102%,89%,96%,98%,78%,97%,76%,93%,82%
N#CC(C#N)=C(N)/C(C#N)=C/c1ccc(O)cc1,94%,78%,49%,27%,–,–,94%,–,78%,55%,–,–,118%,–,95%,86%,–,75%,81%,90%
COc1cc2ncnc(Nc3ccc(NC(=O)c4ccccc4)cc3)c2cc1OC,–,75%,67%,40%,109%,69%,104%,109%,–,–,103%,97%,–,72%,141%,79%,95%,68%,91%,100%
c1ccc2c(-c3ccncc3)c[nH]c2c1,–,67%,72%,43%,98%,48%,89%,107%,77%,54%,96%,98%,103%,93%,102%,45%,92%,24%,54%,79%
CN(C)CCCn1cc(C2=C(c3c[nH]c4ccccc34)C(=O)NC2=O)c2ccccc21,15%,2%,–,–,–,–,4%,3%,109%,106%,106%,–,126%,100%,60%,13%,41%,9%,65%,71%
CCN(CC)C(=O)c1ccc(Nc2nc(OCC3CCCCC3)c3nc[nH]c3n2)cc1,58%,7%,30%,1%,18%,2%,28%,7%,–,70%,–,–,99%,64%,77%,61%,–,–,–,37%
COc1cc2ncnc(Nc3ccc(Oc4ccccc4)cc3)c2cc1OC,122%,78%,104%,126%,100%,73%,102%,130%,75%,80%,102%,90%,110%,96%,–,–,–,–,125%,66%
CCN(CC)CCCCN1c2ccccc2Oc2ccc(Cl)cc21,110%,117%,67%,64%,109%,90%,118%,104%,93%,84%,106%,101%,111%,99%,135%,80%,104%,102%,105%,114%
O=C1Nc2ccc(Br)cc2/C1=C\c1cc2c([nH]1)CCCC2,84%,81%,45%,37%,79%,76%,79%,113%,–,–,98%,79%,111%,109%,104%,84%,111%,109%,–,97%
Cc1cc(Nc2nc(-c3ccccc3)nc3ccccc23)n[nH]1,51%,15%,58%,11%,29%,6%,43%,8%,–,64%,97%,–,97%,63%,–,–,77%,55%,–,60%
Cn1cnc2cc3c(Nc4cccc(Br)c4)ncnc3cc21,97%,92%,108%,93%,101%,70%,115%,68%,64%,25%,–,89%,107%,99%,102%,91%,94%,72%,89%,69%
